Sfp PPTase inh = blocks B. subtilis Sfp PPTase activity | 310,000 compounds, 3.5% hits | Potency, µM, most hits filed as inhibitors | Biochemical Sfp PPTase activity, qHTS | AID 1490 | Q9F4F7;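 further: the enzyme is Sfp with the accession as filed and its product quenches rhodamine fluorescence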
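Buffer: 50 mM Hepes-Na pH 7.6, 10 mM MgCl2, 0.01% Nonidet P-40, 0.01% BSA. Enzyme 15 nM, pre-exposed to compound 15 min; substrates then added and fluorescence change tracked over 30 min.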
Tau fluor cs = counter-screen for tau fibril formation inhibitors; tau K18 P301L Alexa594 fluorescence, heparin fibrillization; Potency, µM (series often up to 57.7 µM); 280,000 compounds, 0.93% hits; AID 1463; further: nearly all actives have a fitted effect of over 55% in size
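Human tau K18 P301L (15 uM unlabeled, 0.24 uM Alexa 594-labeled) in 100 mM sodium acetate pH 7 with 20 uM heparin, 6 hr at 37 C. ThT 30 uM added, 1 hr ambient; Alexa 594 FP and total fluorescence read at 555/632 nm.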
PLK1 PBD inh = blocks phosphopeptide binding to human PLK1 polo-box domain. P53350. Plk1 PBD binding of FITC phosphopeptide, fluorescence polarization. Potency, µM, hits mostly inhibitors. 360,000 compounds, 2.8% hits; further: series mostly up to about 57 µM; nearly all actives have a fitted effect of over 65% in size
Tau ThT inhib = tau fibrillization inhibition (ThT binding); recombinant tau K18 P301L (four-repeat tau fragment), heparin-induced fibrillization, ThT fluorescence; 270,000 compounds, 2.1% hits; AID 1460; Potency, µM (doses to about 57.4 µM), hits mostly inhibitors; further: nearly all actives have a fitted effect of over 55% in size
Target sequence (P10636 561-689 P618L limits assumed): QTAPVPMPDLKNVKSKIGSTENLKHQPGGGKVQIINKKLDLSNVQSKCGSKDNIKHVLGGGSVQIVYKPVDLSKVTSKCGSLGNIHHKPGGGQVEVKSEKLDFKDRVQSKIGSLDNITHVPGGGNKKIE
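In this qHTS, human K18 P301L tau is incubated with compound and heparin for 6 hr at 37 C, and Thioflavin T fluorescence then reports fibril load.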
VDR inh = inhibitors of human vitamin D receptor. VDR-SRC2-3 peptide fluorescence polarization, 2 h. Potency, µM, usual class: inhibitors. 400,000 compounds, 0.93% hits
Target sequence (P11473 whole entry, looked up): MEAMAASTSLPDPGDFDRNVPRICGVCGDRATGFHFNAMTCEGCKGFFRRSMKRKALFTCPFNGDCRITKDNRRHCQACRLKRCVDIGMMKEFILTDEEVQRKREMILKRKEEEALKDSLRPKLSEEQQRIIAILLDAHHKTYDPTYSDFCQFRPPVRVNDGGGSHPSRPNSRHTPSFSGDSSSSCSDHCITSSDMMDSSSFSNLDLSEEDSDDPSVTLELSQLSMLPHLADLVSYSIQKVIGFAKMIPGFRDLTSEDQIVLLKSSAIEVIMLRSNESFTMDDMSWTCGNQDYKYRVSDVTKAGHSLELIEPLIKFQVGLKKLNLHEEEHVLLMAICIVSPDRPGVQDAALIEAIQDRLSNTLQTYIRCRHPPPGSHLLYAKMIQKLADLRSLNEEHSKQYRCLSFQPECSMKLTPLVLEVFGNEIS
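Fluorescence polarization assay of small-molecule disruption of VDR binding to coregulator peptide SRC2-3. Compounds and controls pin-transferred, then read after 2 h incubation at ambient room temperature.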
Tau FP inhib = tau fibrillization inhibition (FP); K18 P301L tau heparin fibrillization, Alexa594 FP, 6 h; 280,000 compounds, 0.39% hits; Potency, µM (series often up to 57.7 µM), hits mostly inhibitors; P10636; further: nearly all actives have a fitted effect of over 55% in size
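Read-out: fluorescence polarization of Alexa 594-labeled tau (0.24 uM), 555 nm excitation, 632 nm emission. Mixtures held 15 uM unlabeled K18 P301L, compound and 20 uM heparin, pH 7 acetate buffer, incubated 6 hr at 37 C.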
Each line names hits and unclear results; the compound was inactive in the other large screens; [ ] = another dose, or the depositor's remark. An excerpt weighted towards active compounds, which were near 6% of everything screened. The call rests on the fitted dose curve; in most records, active means well fitted curve in the direction sought with a large enough effect; inconclusive means small, poorly fitted or top-dose-only effect, or another doubt; inactive means no such curve, though single readings can be large; an effect the other way counts as inactive or inconclusive.

CCOC(=O)C(=Cc1ccccc1)C(=O)OCC	VDR inh 10µM (no result: Tau fluor cs, PLK1 PBD inh, Tau ThT inhib, Tau FP inhib)
CN(Cc1ccccc1)C1=CC(=[N+]2CCCCC2)CC(C)(C)C1	none (no result: Tau ThT inhib)
O=C(Nc1n[nH]c(=S)s1)c1ccco1	Sfp PPTase inh 56µM, PLK1 PBD inh inconclusive (no result: Tau fluor cs, Tau ThT inhib, Tau FP inhib)
CCCN1C2=C(C(=O)CC(C)(C)C2)C(c2ccc(F)cc2)C2=C1c1ccccc1C2=O (centres undefined)	Tau fluor cs inconclusive, PLK1 PBD inh 11.9µM, Tau ThT inhib inconclusive
COc1cc(/C=C2/C(=O)NN(c3cccc(C)c3)C2=O)ccc1OC(=O)c1ccco1	Sfp PPTase inh 44.7µM, Tau fluor cs inconclusive, PLK1 PBD inh 2.99µM, Tau ThT inhib inconclusive, VDR inh 50.1µM, Tau FP inhib inconclusive
Cc1cc(NC(=O)COc2coc(CN3CCN(c4ccccc4F)CC3)cc2=O)no1	none (no result: Sfp PPTase inh, Tau fluor cs, Tau ThT inhib, Tau FP inhib)
N[C@H](CCC(=O)N[C@H](CSN=O)C(=O)NCC(=O)O)C(=O)O	Sfp PPTase inh 32µM, Tau ThT inhib 22µM, Tau FP inhib inconclusive (no result: PLK1 PBD inh, VDR inh)
COC(=O)c1ccc(-c2ccc(/C=N/NC(=O)CC3(C)OCCCO3)o2)cc1	Sfp PPTase inh 50µM, Tau ThT inhib inconclusive
COC(=O)c1sccc1NC(=O)c1cccc(OC)c1	PLK1 PBD inh 18.9µM, Tau ThT inhib inconclusive, VDR inh inconclusive
Cc1ccc(C)c(N2CCN(S(=O)(=O)c3cc(C(=O)Nc4cc(Cl)cc(Cl)c4)ccc3F)CC2)c1	Tau FP inhib inconclusive (no result: Sfp PPTase inh, PLK1 PBD inh)
Cc1cc(-n2c(C)cc(C(=O)CCl)c2C)no1	PLK1 PBD inh 13.4µM
COc1cc(/C=C2\N=C3CCCCCN3C2=O)ccc1O	none
Brc1ccc(-c2nn3c(-c4ccccn4)nnc3s2)o1	Sfp PPTase inh 8.91µM, Tau ThT inhib inconclusive
Cc1cc(-c2ccc(Cl)cc2Cl)c(C#N)c(=O)[nH]1	PLK1 PBD inh 17µM, VDR inh inconclusive (no result: Tau ThT inhib)
COc1ccc(NC(=S)N/N=C2\CC(C)(C)Oc3ccc(O)cc32)cc1	Tau fluor cs 28µM[quencher], Tau ThT inhib inconclusive
COc1cc(NC(=O)C2CCCN(S(=O)(=O)c3ccc4[nH]c(=O)ccc4c3)C2)cc(OC)c1 (centres undefined)	none (no result: Tau fluor cs, Tau ThT inhib, Tau FP inhib)
N#C/C(=C\c1cccc(Oc2ccccc2)c1)C(=O)N1CCOCC1	PLK1 PBD inh inconclusive, VDR inh 44.7µM
COc1cc(CNC(C)(C)CO)cc(Br)c1OCc1ccccc1	none
COc1ccc(C(=O)N/N=C/c2cc3ccccc3[nH]c2=S)cc1	Tau fluor cs inconclusive, PLK1 PBD inh 15µM, Tau ThT inhib 3.98µM
COc1cc(/C=C2\C(=N)N3N=CSC3=NC2=O)ccc1OS(=O)(=O)c1ccccc1[N+](=O)[O-]	PLK1 PBD inh 26.7µM, VDR inh inconclusive (no result: Tau fluor cs, Tau ThT inhib, Tau FP inhib)
CCCCC#Cc1ccccc1CC(=O)Nc1ccccc1	Tau ThT inhib inconclusive
O=C(Nc1ccc(C(F)(F)F)cn1)Nc1cccs1	none
CCC1=NN2C(=N)/C(=C\c3cccn3-c3c(C)cccc3C)C(=O)N=C2S1	Sfp PPTase inh 56µM, PLK1 PBD inh inconclusive
COc1ccc(-c2csc(N(CCCN(C)C)C(=O)c3ccc(OC)c(OC)c3)n2)cc1	none (no result: Sfp PPTase inh, Tau fluor cs, Tau ThT inhib, VDR inh, Tau FP inhib)
COc1cc(/C=C2\C(=N)N3N=C(S(C)(=O)=O)SC3=NC2=O)ccc1OC(=O)c1ccco1	PLK1 PBD inh inconclusive, VDR inh 79.4µM (no result: Tau fluor cs, Tau ThT inhib, Tau FP inhib)
COc1cccc(Cn2c(SCC(=O)N3CCN(c4ccc(F)cc4)CC3)nc3ccccc32)c1	none (no result: Sfp PPTase inh, PLK1 PBD inh)
O=C(Nc1cccc(C(F)(F)F)c1)c1cc(S(=O)(=O)N2CCCC2)c[nH]1	none (no result: Sfp PPTase inh, PLK1 PBD inh)
S=c1[nH]nc(Cn2nnc3ccccc32)n1-c1ccc(Cl)cc1	none
COC(=O)N1C(=O)[C@](Cc2ccccc2)(c2ccccc2)N1C(=O)OC	PLK1 PBD inh 15µM, VDR inh 89µM (no result: Tau fluor cs, Tau ThT inhib, Tau FP inhib)
Clc1ccc(Cn2nnc(-c3ccccc3)n2)cc1	none
CSc1ccccc1NC(=O)C(=O)c1c[nH]c2ccccc12	Tau fluor cs inconclusive, Tau FP inhib 10µM

From PubChem
